Assay results reported in PubChem BioAssay (Tox21).
Results filed as inconclusive are left out. Active and inactive are the calls of the source. Unless noted, calls follow the shape of the dose curve; as a rule, active = well fitted curve in the direction sought with a large enough effect in the repeat runs; inconclusive = weak or mixed curves; inactive = no such curve, though single readings can be large; an effect the other way counts as inactive or inconclusive.

What was measured:
[1] = qHTS assay to identify small molecule agonists of the vitamin D receptor (VDR) signaling pathway - cell viability counter screen (AID 743224); also: series mostly up to about 63 µM; nearly all actives have a fitted effect of over 50% in size
How it was run: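 VDR-bla cells were preincubated 4 h at 37C/5% CO2, then exposed to compounds for 16 h. After the 2 h room-temperature bla FRET read, CellTiter-Glo was added to the same wells and luminescence read after 30 min.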

[2] = qHTS assay to identify small molecule antagonists of the vitamin D receptor (VDR) signaling pathway - cell viability counter screen (AID 743225); also: nearly all actives have a fitted effect of over 50% in size
How it was run: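 VDR-UAS-bla HEK 293T cells were plated and incubated 4 h at 37C, then dosed with compound plus 3 nM (final) 1-alpha,25-dihydroxyvitamin D3 for 16 h. After the 2 h beta-lactamase read, viability in the same wells was read as CellTiter-Glo luminescence after 30 min at room temperature.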

[3] = qHTS assay to identify small molecule agonists of the NFkB signaling pathway - cell viability counter screen (AID 1159515; calls by dose curve; also: series mostly up to about 61 µM; nearly all actives have a fitted effect of over 55% in size)
How it was run: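 NFkB-bla ME-180 cells, 2,000/well, were plated overnight at 37 C, 5% CO2, then exposed to compounds in DMSO for 5 hr. After the bla FRET read, CellTiter-Glo was added to the same wells; luminescence was read after 30 min at room temperature.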

[4] = qHTS assay to identify small molecule agonists of the endoplasmic reticulum stress response signaling pathway (AID 1159516; active = well fitted activation curve with a large enough effect in the signal ratio in the repeat runs, not every such curve was filed as active; the % refers to the signal ratio)
How it was run: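 CellSensor ESRE-bla HeLa cells, carrying a beta-lactamase reporter driven by the ER stress response element, were plated overnight and exposed to compounds for 5 hr at 37 C. Reporter activity was read as FRET substrate fluorescence after 2 hr at room temperature.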

[5] = qHTS assay to identify small molecule agonists of the endoplasmic reticulum stress response signaling pathway - cell viability counter screen (AID 1159517; calls by dose curve; also: series mostly up to about 61 µM; nearly all actives have a fitted effect of over 50% in size)
How it was run: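 Cells, HeLa ESRE-bla; density, 1,500/well; dosing, 5 hr at 37 C, 5% CO2; readout, CellTiter-Glo luminescence after 30 min RT.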

[6] = qHTS assay to identify small molecule antagonists of the retinoid-related orphan receptor gamma (ROR-gamma) signaling pathway - cell viability counter screen (AID 1159520); also: nearly all actives have a fitted effect of over 50% in size
How it was run: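 Cytotoxicity was read from cellular ATP (CellTiter-Glo luminescence) after 16 hr at 37 C with 1 uM doxycycline induction. The inducer was added 2 hr after compound transfer to Tet-on ROR gamma CHO cells.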

[7] = molecular target: Nuclear receptor ROR-gamma (Homo sapiens) (UniProt P51449); test: qHTS assay to identify small molecule antagonists of the retinoid-related orphan receptor gamma (ROR-gamma) signaling pathway (AID 1159521)
How it was run: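 Tet-on ROR-gamma CHO cells with ROR response element-luciferase reporter; compounds added 2 hr before 1 uM doxycycline induction, then 16 hr at 37 C. Antagonism scored as decreased ONE-Glo luminescence.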

[8] = qHTS assay to identify small molecule agonists of the AP-1 signaling pathway - cell viability counter screen (AID 1159525; calls by dose curve; also: nearly all actives have a fitted effect of over 55% in size)
How it was run: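 Luminescent ATP readout (Cell Titer Glo, 30 min RT), normalised to DMSO and tetra n-octyl ammonium bromide controls. Cells were ME-180 AP-1-bla in 0.5% dialyzed FBS Opti-MEM, with a 5 h, 37 °C compound exposure.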

[9] = qHTS assay to identify small molecule agonists of the AP-1 signaling pathway (AID 1159526; calls by dose curve)
[10] = molecular target: Retinoic acid receptor RXR-alpha (Homo sapiens) (UniProt P19793); test: qHTS assay to identify small molecule agonists of the RXR signaling pathway (AID 1159527; calls by dose curve; also: nearly all actives have a fitted effect of over 35% in size)
Sequence of Retinoic acid receptor RXR-alpha (Homo sapiens) (P19793 whole entry, looked up): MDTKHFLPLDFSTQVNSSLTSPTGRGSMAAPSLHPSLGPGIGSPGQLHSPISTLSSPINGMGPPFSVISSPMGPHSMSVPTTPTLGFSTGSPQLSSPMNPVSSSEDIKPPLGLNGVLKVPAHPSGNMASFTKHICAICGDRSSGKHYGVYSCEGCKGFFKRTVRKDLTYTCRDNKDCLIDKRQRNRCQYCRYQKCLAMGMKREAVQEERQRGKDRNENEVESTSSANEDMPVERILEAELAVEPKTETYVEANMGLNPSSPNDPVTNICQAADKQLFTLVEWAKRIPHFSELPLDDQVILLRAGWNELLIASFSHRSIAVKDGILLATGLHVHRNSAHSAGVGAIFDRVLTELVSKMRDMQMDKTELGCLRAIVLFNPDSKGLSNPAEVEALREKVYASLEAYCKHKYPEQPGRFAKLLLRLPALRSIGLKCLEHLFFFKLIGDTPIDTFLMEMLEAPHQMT
How it was run: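 GeneBLAzer RXR-alpha-UAS-bla HEK 293T cells in 2% charcoal-stripped FBS medium were exposed to compounds for 16 hr at 37 C in agonist mode. Beta-lactamase reporter read as 460/530 nm FRET ratio after 2 hr substrate loading.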

[11] = qHTS assay to identify small molecule agonists of the RXR signaling pathway - cell viability counter screen (AID 1159529)
How it was run: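 RXR-alpha-UAS-bla HEK 293T cells in medium with 2% charcoal-stripped FBS were pre-incubated 5 hr, then compound-treated 16 hr at 37 C. Viability was read by CellTiter-Glo luminescence in the same wells as the beta-lactamase assay, with tetraoctyl ammonium bromide as positive control.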

[12] = qHTS assay to identify small molecule antagonists of the retinoid acid receptor (RAR) signaling pathway - cell viability counter screen (AID 1159551); also: nearly all actives have a fitted effect of over 35% in size
How it was run: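 C3RL4 cells were seeded overnight at 37 C, then treated with compounds plus 1 uM (final) retinol for 6 h at 37 C. Viability was read as ATP by CellTiter-Glo luminescence after 30 min at room temperature.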

[13] = qHTS assay to identify small molecule agonists of the retinoic acid receptor (RAR) signaling pathway (AID 1159553)
How it was run: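 C3RL4 cells carrying a RARE luciferase reporter were plated overnight at 37 C, then exposed to compounds in DMSO for 6 hr at 37 C and 5% CO2. Luminescence was read 30 min after luciferase reagent addition at room temperature.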

[14] = qHTS assay to identify small molecule antagonists of the estrogen related receptor (ERR) signaling pathway - cell viability counter screen (AID 1224818);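 also: series mostly up to about 46 µM; viability measured after 17.5 h of compound exposure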
How it was run: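 ERR reporter cells plated 6 h at 37 C/5% CO2, then compounds in DMSO pin-transferred and incubated 17.5 h at 37 C. Viability read as CellTiter-Fluor fluorescence after 30 min at 37 C.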

[15] = qHTS assay to identify small molecule antagonists of the estrogen related receptor (ERR) signaling pathway (AID 1224819)
How it was run: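 ERR reporter cells were plated at 2,000 cells/well and left 6 h at 37 C/5% CO2 before pin-tool transfer of compounds in DMSO. After 18 h at 37 C, One-Glo was added and luminescence was read 30 min later at room temperature.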

[16] = qHTS assay to identify small molecule agonists of the estrogen related receptor (ERR) signaling pathway (AID 1224820)
How it was run: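 ERR reporter cells (NTP line) plated 2,000/well, incubated 6 h at 37 C/5% CO2, then pinned with compounds in DMSO and held 18 h at 37 C. One-Glo added; luminescence read after 30 min at room temperature.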

[17] = test system: estrogen-related receptor alpha (ERRalpha) with PGC-1alpha coactivator, human; test: qHTS assay to identify small molecule antagonists of the estrogen related receptor signaling pathway with the pleiotropic PPARgamma coactivator (PGC) (AID 1224821; calls by dose curve)
How it was run: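 Cells engineered for PGC/ERR signalling (line from NTP) were plated 6 h at 37 C/5% CO2, then exposed to DMSO-dissolved compound for 18 h at 37 C. Luciferase activity was read by One-Glo luminescence after 30 min at room temperature.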

[18] = qHTS assay to identify small molecule antagonists of the estrogen related receptor signaling pathway with the pleiotropic PPARgamma coactivator (PGC) cell viability counter screen (AID 1224822; also: series mostly up to about 46 µM)
How it was run: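 PGC/ERR cells were seeded at 2,000 cells/well, rested 6 h at 37 C/5% CO2, then given compounds in DMSO by pin tool and incubated 17.5 h at 37 C. Viability came from CellTiter-Fluor fluorescence after 30 min.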

[19] = qHTS assay to identify small molecule agonists of the estrogen related receptor signaling pathway with the pleiotropic PPARgamma coactivator (PGC) (AID 1224823)
How it was run: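 PGC/ERR reporter cells were seeded, rested 6 h at 37 C/5% CO2, then exposed to compounds in DMSO by pin transfer for 18 h at 37 C. Luciferase activity was read as luminescence after One-Glo reagent and 30 min at room temperature.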

Measured: Potency

CC(C)[C@H]1CC[C@@H](C)CC1=O
not listed: [13] | [14] | [15] | [16] | [17] | [18] | [19]
inactive: all other assays above

O=C(O)c1cn(C2CC2)c2cc(N3CCNCC3)c(F)cc2c1=O
inactive: [3] | [4] | [5] | [6] | [7] | [9] | [10] | [11] | [12]

C[N+]1(C)CCCC(OC(=O)C(O)(c2ccccc2)c2ccccc2)C1 (stereo not drawn)
not listed: [8] | [14] | [15] | [16] | [17] | [18] | [19]
inactive: all other assays above

COc1cccc(OC)c1C(=O)N[C@@H]1C(=O)N2[C@@H]1SC(C)(C)[C@@H]2C(=O)O
not listed: [13] | [14] | [15] | [16] | [17] | [18] | [19]
inactive: all other assays above

NC(=O)N1c2ccccc2CC(=O)c2ccccc21
not listed: [13] | [14] | [15] | [16] | [17] | [18] | [19]
inactive: all other assays above

NCCCC[C@H](N[C@@H](CCc1ccccc1)C(=O)O)C(=O)N1CCC[C@H]1C(=O)O
not listed: [8] | [13] | [14] | [15] | [16] | [17] | [18] | [19]
inactive: all other assays above

Clc1cc(Cl)cc(Cl)c1
not listed: [13] | [14] | [15] | [16] | [17] | [18] | [19]
inactive: all other assays above

CC(COc1ccccc1)NN (stereo not drawn)
not listed: [8] | [13] | [14] | [15] | [16] | [17] | [18] | [19]
inactive: all other assays above

CN(C)C(=O)Oc1ccc[n+](C)c1
not listed: [8] | [13]
inactive: all other assays above
